About 14,000 (4.5%) of roughly 310,000 compounds showed an effect of 50% or more. Effects have a minus sign here. The entries come from a sample that favours strong results as a whole.
These molecules were tested against human ether-à-go-go-related gene (hERG) potassium channel (human, UniProt Q12809) (assay: primary screen, population patch clamp on CHO cells stably expressing hERG; higher = less effect of the substance).
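Further: peak tail current of the secondary pulse compared with the same well before compound.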

Chain of human ether-à-go-go-related gene (hERG) potassium channel (Q12809 whole entry, looked up): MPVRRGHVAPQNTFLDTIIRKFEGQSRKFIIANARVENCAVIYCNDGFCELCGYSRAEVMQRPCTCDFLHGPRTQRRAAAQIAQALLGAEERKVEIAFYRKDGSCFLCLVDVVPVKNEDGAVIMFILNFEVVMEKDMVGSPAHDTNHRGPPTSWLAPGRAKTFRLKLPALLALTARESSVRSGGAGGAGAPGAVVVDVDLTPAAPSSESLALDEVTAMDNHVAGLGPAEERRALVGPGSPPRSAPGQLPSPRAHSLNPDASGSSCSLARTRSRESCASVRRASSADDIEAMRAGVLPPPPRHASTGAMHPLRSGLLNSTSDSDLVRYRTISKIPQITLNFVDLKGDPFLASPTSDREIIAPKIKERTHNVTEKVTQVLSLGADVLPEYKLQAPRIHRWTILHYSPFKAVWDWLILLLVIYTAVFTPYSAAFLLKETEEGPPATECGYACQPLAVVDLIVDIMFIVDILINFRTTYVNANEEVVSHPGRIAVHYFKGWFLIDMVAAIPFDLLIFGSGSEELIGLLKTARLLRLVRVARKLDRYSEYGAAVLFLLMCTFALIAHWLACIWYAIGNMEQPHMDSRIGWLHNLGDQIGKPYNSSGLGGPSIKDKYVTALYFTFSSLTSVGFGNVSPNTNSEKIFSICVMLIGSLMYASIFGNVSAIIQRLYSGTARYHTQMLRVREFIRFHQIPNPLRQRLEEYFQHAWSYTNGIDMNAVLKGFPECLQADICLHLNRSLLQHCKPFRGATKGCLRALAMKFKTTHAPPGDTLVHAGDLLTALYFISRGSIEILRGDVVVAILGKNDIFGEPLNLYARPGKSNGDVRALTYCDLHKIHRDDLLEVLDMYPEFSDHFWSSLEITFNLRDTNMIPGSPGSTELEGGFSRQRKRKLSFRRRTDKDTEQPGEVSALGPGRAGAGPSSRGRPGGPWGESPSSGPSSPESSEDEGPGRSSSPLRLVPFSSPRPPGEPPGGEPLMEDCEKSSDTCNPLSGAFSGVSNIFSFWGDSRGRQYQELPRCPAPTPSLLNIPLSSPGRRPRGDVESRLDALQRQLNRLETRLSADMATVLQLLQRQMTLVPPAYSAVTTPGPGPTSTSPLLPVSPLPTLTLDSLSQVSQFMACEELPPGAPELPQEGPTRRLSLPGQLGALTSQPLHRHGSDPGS

SMILES	hERG current change (%, negative = inhibition) at 10uM [%]
Cc1ncc2c(c1OC(=O)c1ccc([N+](=O)[O-])cc1)COC(C)(C)OC2	-65.8
COC(=O)c1ccc(NC(=O)CSc2nc(=O)cc(N)n2-c2ccccc2)cc1	12.8
O=C(CNS(=O)(=O)c1ccc(Br)cc1)N1CCN(Cc2ccccc2)CC1	-17.2
Cc1cc(C)c2c(c1)/C(=N/NC(=O)c1cc(C)oc1C)CCC2	6.66
Cc1ccccc1/C=C/C(=O)NCC(=O)N1CCC(N(C)C2CCCCC2C)CC1 (centres unmarked)	-72.1
Cc1ccc(CN2CC(C(=O)Nc3cccc(S(=O)(=O)N4CCCCC4)c3)CC2=O)cc1 (centres unmarked)	6.85
CNCc1ccccc1OCc1ccc(F)cc1.Cl	-7.08
CCOc1ccc(C(=O)N2CCN(c3ccccc3)CC2)cc1	-36.3
O=C(CCCn1c(=O)c2ccccc2n(Cc2cccc(F)c2)c1=O)NC1CCN(Cc2ccccc2)CC1	-68.6
Nc1cccc(C(=O)Nc2ccco2)c1	-2.33
CC(C)CN(C(=O)COC(=O)c1ccc(-c2ccccc2)cc1)C1CCS(=O)(=O)C1 (centres unmarked)	17.5
O=C(Nc1ccc(N2CCCCC2)cc1)c1cccnc1Cl	13.4
CCOc1ccc(-n2c(SCC(=O)Nc3nccs3)nnc2-c2ccoc2C)cc1	-56.1
Cc1cc(/C=C2\SC(=S)NC2=O)c(C)n1-c1ccccc1	14.6
CCN(CC)S(=O)(=O)c1ccc(N2CCN(C)CC2)c(NC(=O)CSCC(=O)Nc2cccc(C)c2)c1	-13
Cc1cccc(OCCCCNCc2ccccc2)c1.O=C(O)C(=O)O	-38.1
Cc1c(NC(=O)CSCc2ccccc2)cccc1C(=O)O	18
O=C(NC(=O)c1csnn1)Nc1ccccc1Cl	9.03
NC(=O)C(c1ccccc1)c1ncc(C(F)(F)F)cc1Cl (centres unmarked)	4.88

SMILES	hERG current change (%, negative = inhibition) at 10uM [%]
Cc1cccc(/C=C2\Sc3ccc(C(=O)N4CCOCC4)cc3N(C)C2=O)c1	-40.7
C/C=C(\C)C(=O)NCCN1C2=NC[C@@H](Cc3ccccc3)N2C[C@@H]1Cc1ccc(OC)cc1	-60.3
CC(NC(=O)CSC1=NCCS1)c1ccccc1 (centres unmarked)	14.3
O=C(c1ccco1)N1CCN(Cc2cc(=O)c(OCc3cccc(Cl)c3)co2)CC1	-74.7
Cc1ccccc1N1CCN(Cc2nc(Cc3ccccc3F)no2)CC1	-3.53
O=C(CN1C(=O)NC2(CCCCC2)C1=O)N1CCN(S(=O)(=O)c2ccccc2)CC1	13.8
Cc1ccc(S(=O)(=O)N2CCOC2CNC(=O)C(=O)NCCN2CCOCC2)cc1 (centres unmarked)	10.6
COc1cccc(CN2CCCC(N3CCc4ccccc4C3)C2)c1O (centres unmarked)	-17.7
Cc1cc(NC(=O)CCN2CCC(C(N)=O)CC2)ccc1Br	-26.7
COC(=O)c1[nH]c2ccccc2c1NC(=O)CN1CCN(Cc2ccc3c(c2)OCO3)CC1	-73.7
O=C(O)C1CC(=O)N(CCc2ccccc2)C1 (centres unmarked)	6.79
CCN1CCc2c(sc(NC(=O)c3ccc4ccccc4c3)c2C(N)=O)C1.Cl	7.59
O=C(CN1CCN(c2ccccc2O)CC1)NC(=O)NC1CCCC1	-0.609
Br.CC(C)CCC1CC(CSC(=N)N)OC1=O (centres unmarked)	-14
CCN(CC)CCNC(=O)NC(=O)c1ccc(Cl)cc1	-63
CCOc1ccc(Cl)cc1CNCCCSc1nc(C)cc(C)n1.Cl	-59.6
C/C(=N/O)c1ccc2c(c1)OCCOCCOc1cc(/C(C)=N/O)ccc1OCCOCCO2	-77.3
Cc1cccc(NC(=O)c2ccc(NCC3CCCO3)c([N+](=O)[O-])c2)n1 (centres unmarked)	14.2
COc1ccc(C(=O)Nc2ccc(NC(C)=O)cc2)cc1S(=O)(=O)N(C)Cc1ccccc1	10.3

SMILES	hERG current change (%, negative = inhibition) at 10uM [%]
O=C(c1ccco1)N1CCN(C(=O)C2CC(=O)N(c3ccccc3)C2)CC1 (centres unmarked)	-41.3
Cc1ccc(S(=O)(=O)N2CCC(C(=O)OCC(=O)NCCc3ccccc3)CC2)cc1C	-8.07
Cc1c(C(=O)N2CCN(c3ccc([N+](=O)[O-])cc3)CC2)sc2ncn(CC(=O)N3CCOCC3)c(=O)c12	-62.2
Cc1cc(C(=O)NC2CC2)c2ccccc2n1	19.9
COc1ccc(CCN2C(=O)NC(NC(C)=O)(C(F)(F)F)C2=O)cc1OC (centres unmarked)	7.51
O=C1CN(S(=O)(=O)c2cccc(Cl)c2Cl)c2ccccc2N1	3.58
Cc1ccc2nc(N3C(=O)C(O)=C(C(=O)c4ccco4)C3c3ccc(C)o3)sc2c1.O=C(O)C(=O)O (centres unmarked)	1.65
CCCCCCSc1ncc(C#N)c(N)n1	-4.45
CCOC(=O)Nc1ccc2c(c1)N(C(=O)N1CCN(C)CC1)c1ccccc1S2.Cl	-46
Cc1ccn2c(NCc3ccc4c(c3)OCO4)c(-c3ccc(O)cc3)nc2c1	-11.6
COc1ccc(CNc2ccc(Cl)cc2)cc1Cn1ccnc1	-20.3
Cc1cc(Nc2ccc(Cl)cc2)n2nnnc2n1	7.83
CC1CCN(C(=O)COC(=O)CCc2c[nH]c3ccccc23)CC1	9.1
N#Cc1ccccc1OCC(=O)NNC(=O)c1ccncc1	9.65
CCOc1ccc(C(=O)N2CCC3(CC2)NCCc2[nH]cnc23)cc1	-70.1
C/C(=N/NC(=O)c1ccncc1)c1ccc2c(c1)OCO2	13.8
CCOc1ccc(NC(=O)CSc2nc3ccccc3c(=O)n2Cc2cccs2)cc1	13.6
CCOCCCNC(=O)c1cc(Sc2ccc(C)cc2)nc2ccccc12	-19.3
